Among the data in paper PMC8384837, “Expanding the binding specificity for RNA recognition by a PUF domain” are binding signal values, retold here.

Common to all, as to assay: yeast three-hybrid, YBZ-1, SC-Leu-His + 0.5 mM 3-AT, 4 days
Conditions in all cases: tags: N-Gal4 AD-HA kept; label: inside an RPR1-promoter hybrid RNA with tandem MS2 sites; ssRNA

For one assay, the target named is PUM1 PUF domain R7-ECA (Homo sapiens, UniProt Q14671 828-1176, S1079E;N1080C;E1083A). The method, boiled down: (§1)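 The interaction score is the logarithmic change in variant frequency from input to selection. It uses log2, with a pseudocount of 1 for absent variants, and frequencies came from PCR-amplified, Illumina-sequenced repeat regions. The libraries were Pumilio-1 PUF domains randomized at the three base-contacting residues per repeat, co-expressed with matching RNA elements in strain YBZ-1 (LexA–MS2 coat fusion, HIS3 reporter). Plating lasted four days on SC-Leu (input) or SC-Leu-His + 0.5 mM 3-AT (selection).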
Sequence of PUM1 PUF domain R7-ECA (Q14671 828-1176 S1079E/N1080C/E1083A): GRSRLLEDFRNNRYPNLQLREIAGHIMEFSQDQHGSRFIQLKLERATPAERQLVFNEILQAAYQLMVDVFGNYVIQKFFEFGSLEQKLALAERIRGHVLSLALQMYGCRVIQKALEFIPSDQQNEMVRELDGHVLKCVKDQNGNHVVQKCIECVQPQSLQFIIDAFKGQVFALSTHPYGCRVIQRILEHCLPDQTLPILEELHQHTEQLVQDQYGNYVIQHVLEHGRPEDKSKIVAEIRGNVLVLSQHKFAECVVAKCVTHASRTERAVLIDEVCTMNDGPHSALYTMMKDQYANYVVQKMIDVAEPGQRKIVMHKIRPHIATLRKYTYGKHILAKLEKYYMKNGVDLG

In a further assay the target is PUM1 PUF domain R1-RVE (Homo sapiens, UniProt Q14671 828-1176, S863R;R864V;Q867E). The method, boiled down: as §1
Sequence of PUM1 PUF domain R1-RVE (Q14671 828-1176 S863R/R864V/Q867E): as the sequence (Q14671 828-1176 S1079E/N1080C/E1083A) above, with S36R, R37V, Q40E, E252S, C253N, A256E counted along it
Another assay has as its target PUM1 PUF domain R8-FWR (Homo sapiens, UniProt Q14671 828-1176, N1122F;Y1123W;Q1126R). The method, boiled down:
as §1

Another assay deals with PUM1 PUF domain R5-RQR (Homo sapiens, UniProt Q14671 828-1176, C1007R;R1008Q;Q1011R). The essentials: as §1
Sequence of PUM1 PUF domain R5-RQR (Q14671 828-1176 C1007R/R1008Q/Q1011R): as the sequence (Q14671 828-1176 S1079E/N1080C/E1083A) above, with C180R, R181Q, Q184R, E252S, C253N, A256E counted along it
The target of another assay is PUM1 PUF domain R5-RKM (Homo sapiens, UniProt Q14671 828-1176, C1007R;R1008K;Q1011M). The essentials:
as §1

The next assay addresses PUM1 PUF domain R4-YRM (Homo sapiens, UniProt Q14671 828-1176, N971Y;H972R;Q975M). The method, boiled down:
as §1

The target of a further assay is PUM1 PUF domain R3-ARV (Homo sapiens, UniProt Q14671 828-1176, C935A;Q939V). The essentials: as §1
Sequence of PUM1 PUF domain R3-ARV (Q14671 828-1176 C935A/Q939V): as the sequence (Q14671 828-1176 S1079E/N1080C/E1083A) above, with C108A, Q112V, E252S, C253N, A256E counted along it
The target in the next assay is PUM1 PUF domain R2-VWP (Homo sapiens, UniProt Q14671 828-1176, N899V;Y900W;Q903P). The method, boiled down: as §1
Sequence of PUM1 PUF domain R2-VWP (Q14671 828-1176 N899V/Y900W/Q903P): as the sequence (Q14671 828-1176 S1079E/N1080C/E1083A) above, with N72V, Y73W, Q76P, E252S, C253N, A256E counted along it
Another assay has as its target PUM1 PUF domain R1-NVR (Homo sapiens, UniProt Q14671 828-1176, S863N;R864V;Q867R). The method, boiled down: as §1
For a further assay, the target named is PUM1 PUF domain R5-AYM (Homo sapiens, UniProt Q14671 828-1176, C1007A;R1008Y;Q1011M). The essentials:
as §1

Sequence of PUM1 PUF domain R1-NVR (Q14671 828-1176 S863N/R864V/Q867R): as the sequence (Q14671 828-1176 S1079E/N1080C/E1083A) above, with S36N, R37V, Q40R, E252S, C253N, A256E counted along it
Sequence of PUM1 PUF domain R8-FWR (Q14671 828-1176 N1122F/Y1123W/Q1126R): as the sequence (Q14671 828-1176 S1079E/N1080C/E1083A) above, with E252S, C253N, A256E, N295F, Y296W, Q299R counted along it
Sequence of PUM1 PUF domain R5-RKM (Q14671 828-1176 C1007R/R1008K/Q1011M): as the sequence (Q14671 828-1176 S1079E/N1080C/E1083A) above, with C180R, R181K, Q184M, E252S, C253N, A256E counted along it
Sequence of PUM1 PUF domain R5-AYM (Q14671 828-1176 C1007A/R1008Y/Q1011M): as the sequence (Q14671 828-1176 S1079E/N1080C/E1083A) above, with C180A, R181Y, Q184M, E252S, C253N, A256E counted along it
Sequence of PUM1 PUF domain R4-YRM (Q14671 828-1176 N971Y/H972R/Q975M): as the sequence (Q14671 828-1176 S1079E/N1080C/E1083A) above, with N144Y, H145R, Q148M, E252S, C253N, A256E counted along it

In the case of “GGCUAGAACUAGUGGAUCCCCCGGCGCCCGGCGGCUCGAGCCCGGGUAAGUUUAAAUAGUCUGCAUGCCGCCGGGCGCCAUGCCUGCAGGUCGACUCUAGAAAACAUG”, the binding signal in the assay with PUM1 PUF domain R7-ECA is 3.96 log2 enrichment (interaction score).
In the case of “GGCUAGAACUAGUGGAUCCCCCGGCGCCCGGCGGCUCGAGCCCGGGUAAGUGUAAAUGGUCUGCAUGCCGCCGGGCGCCAUGCCUGCAGGUCGACUCUAGAAAACAUG”, the binding signal in the assay with PUM1 PUF domain R1-RVE was 1.35 log2 enrichment (interaction score).
For “GGCUAGAACUAGUGGAUCCCCCGGCGCCCGGCGGCUCGAGCCCGGGUAAGCGUAAAUAGUCUGCAUGCCGCCGGGCGCCAUGCCUGCAGGUCGACUCUAGAAAACAUG”, the binding signal in the assay with PUM1 PUF domain R8-FWR is 3.91 log2 enrichment (interaction score).
As for “GGCUAGAACUAGUGGAUCCCCCGGCGCCCGGCGGCUCGAGCCCGGGUAAGUGUUAAUAGUCUGCAUGCCGCCGGGCGCCAUGCCUGCAGGUCGACUCUAGAAAACAUG”, in the assay with PUM1 PUF domain R5-RQR, the binding signal is 4.81 log2 enrichment (interaction score).
With “GGCUAGAACUAGUGGAUCCCCCGGCGCCCGGCGGCUCGAGCCCGGGUAAGUGUAAAUAGUCUGCAUGCCGCCGGGCGCCAUGCCUGCAGGUCGACUCUAGAAAACAUG”, the binding signal with PUM1 PUF domain R5-RQR is 1 log2 enrichment (interaction score); with PUM1 PUF domain R5-RKM, 2.32 log2 enrichment (interaction score); in the assay with PUM1 PUF domain R4-YRM, 2.31 log2 enrichment (interaction score); with PUM1 PUF domain R8-FWR, 3.71 log2 enrichment (interaction score); with PUM1 PUF domain R3-ARV it was 3.82 log2 enrichment (interaction score).
In the case of “GGCUAGAACUAGUGGAUCCCCCGGCGCCCGGCGGCUCGAGCCCGGGUAAGUGUAAAAAGUCUGCAUGCCGCCGGGCGCCAUGCCUGCAGGUCGACUCUAGAAAACAUG”, in the assay with PUM1 PUF domain R2-VWP, the binding signal is 4.15 log2 enrichment (interaction score).
Consider “GGCUAGAACUAGUGGAUCCCCCGGCGCCCGGCGGCUCGAGCCCGGGUAAGUCUAAAUAGUCUGCAUGCCGCCGGGCGCCAUGCCUGCAGGUCGACUCUAGAAAACAUG”, for which the binding signal with PUM1 PUF domain R7-ECA was 1.26 log2 enrichment (interaction score).
For the sequence “GGCUAGAACUAGUGGAUCCCCCGGCGCCCGGCGGCUCGAGCCCGGGUAAGUGUAAAUUGUCUGCAUGCCGCCGGGCGCCAUGCCUGCAGGUCGACUCUAGAAAACAUG”, the binding signal with PUM1 PUF domain R1-RVE was 2.57 log2 enrichment (interaction score); with PUM1 PUF domain R1-NVR, 3.93 log2 enrichment (interaction score).
“GGCUAGAACUAGUGGAUCCCCCGGCGCCCGGCGGCUCGAGCCCGGGUAAGUGUAAUUAGUCUGCAUGCCGCCGGGCGCCAUGCCUGCAGGUCGACUCUAGAAAACAUG”: the binding signal in the assay with PUM1 PUF domain R3-ARV was 1.96 log2 enrichment (interaction score).
As for “GGCUAGAACUAGUGGAUCCCCCGGCGCCCGGCGGCUCGAGCCCGGGUAAGUGUCAAUAGUCUGCAUGCCGCCGGGCGCCAUGCCUGCAGGUCGACUCUAGAAAACAUG”, the binding signal is 4.51 log2 enrichment (interaction score) in the assay with PUM1 PUF domain R5-RQR and 2.95 log2 enrichment (interaction score) in the assay with PUM1 PUF domain R5-AYM.
As to “GGCUAGAACUAGUGGAUCCCCCGGCGCCCGGCGGCUCGAGCCCGGGUAAGUGUAAAUCGUCUGCAUGCCGCCGGGCGCCAUGCCUGCAGGUCGACUCUAGAAAACAUG”, the binding signal with PUM1 PUF domain R1-RVE was 2.37 log2 enrichment (interaction score); in the assay with PUM1 PUF domain R1-NVR, 5.44 log2 enrichment (interaction score).
